# The other results are listed elsewhere or left out. How many sequences the whole screen found active is unknown.
# Target: furin, P09958
# Test: furin cleavage Z-score vs untreated control; higher = more cleavage, active = 3.5 or more, inactive = 1 or less, 8 variable residues between constant flanks
# In short: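 Sequencing of released DNA, tagged with adapters by PCR, gave read counts used as abundance. That DNA was freed when purified furin cut N-terminally bead-bound 8-mer peptides fused to a cDNA oligonucleotide, in 0.01 ml reactions at 1:10 enzyme:substrate in 50 mM HEPES pH 7.5 with CaCl2 and NaCl, lasting 7.5, 15 or 30 min. The cleavage Z-score was the lowess-adjusted log count versus furin-free reactions, scaled by median absolute deviation.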
# Sequence of furin, P09958 (P09958 whole entry): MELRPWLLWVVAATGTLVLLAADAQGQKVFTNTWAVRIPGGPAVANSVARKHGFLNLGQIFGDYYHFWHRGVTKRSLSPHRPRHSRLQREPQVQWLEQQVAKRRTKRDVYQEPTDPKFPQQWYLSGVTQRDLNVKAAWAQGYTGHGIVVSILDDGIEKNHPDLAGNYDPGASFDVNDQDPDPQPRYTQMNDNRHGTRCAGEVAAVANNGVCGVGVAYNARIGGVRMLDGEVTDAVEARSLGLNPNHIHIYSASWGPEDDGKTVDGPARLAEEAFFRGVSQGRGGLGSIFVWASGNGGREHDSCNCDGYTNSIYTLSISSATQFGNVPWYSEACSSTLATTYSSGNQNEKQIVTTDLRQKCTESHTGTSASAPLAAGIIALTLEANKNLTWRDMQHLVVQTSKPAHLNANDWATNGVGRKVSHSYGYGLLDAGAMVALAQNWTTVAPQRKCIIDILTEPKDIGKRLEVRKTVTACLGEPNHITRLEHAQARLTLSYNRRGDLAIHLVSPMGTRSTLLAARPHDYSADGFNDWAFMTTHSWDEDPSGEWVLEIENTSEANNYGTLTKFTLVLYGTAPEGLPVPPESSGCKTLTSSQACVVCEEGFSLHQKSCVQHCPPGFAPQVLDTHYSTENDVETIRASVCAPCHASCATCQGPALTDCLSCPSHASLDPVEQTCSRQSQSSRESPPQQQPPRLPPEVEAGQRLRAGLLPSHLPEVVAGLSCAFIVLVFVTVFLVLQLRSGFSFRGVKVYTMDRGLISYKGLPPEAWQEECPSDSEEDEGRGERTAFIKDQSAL
Sequence,furin cleavage Z-score (7.5 min),furin cleavage Z-score (15 min),furin cleavage Z-score (30 min)
CARSYRGISSAGNASASA [FS-2093],1.39,-0.63 (inactive),0.639 (inactive)
CAHIDLLVGSAGNASASA [HC291],-0.513 (inactive),-1.31 (inactive),-1.06 (inactive)
CARSKRDGSEAGNASASA [FS-1868],3.53 (active),5.29 (active),5.43 (active)
CALATRSFGSAGNASASA [HC1334],-0.496 (inactive),0.424 (inactive),-0.551 (inactive)
CARSGRVVGSAGNASASA [FS-3235],-1.67 (inactive),0.0813 (inactive),0.573 (inactive)
CARSKRDISSAGNASASA [FS-3083],9.51 (active),11.2 (active),9.07 (active)
CARSKKIFGSAGNASASA [FS-2405],-1.12 (inactive),-0.175 (inactive),0.546 (inactive)
CARAGRDVGSAGNASASA [FS-1989],2.62,3.76 (active),2.8
CARSKRRKYSAGNASASA [FS-2380],0.793 (inactive),-0.279 (inactive),0.723 (inactive)
CARSKRDVGSAGNASASA [FS-2379],11.6 (active),11.3 (active),8.54 (active)
CASTPCSAFLAGNASASA [HC2547],-0.397 (inactive),-0.0879 (inactive),0.628 (inactive)
CAQKLPINALAGNASASA [HC1380],0.17 (inactive),-0.107 (inactive),-0.819 (inactive)
CAGDFHYVTGAGNASASA [HC1209],-0.771 (inactive),-0.551 (inactive),-1.55 (inactive)
CATTPPSGSWAGNASASA [HC60],-1.04 (inactive),-0.299 (inactive),-0.554 (inactive)
CASYANGSGPAGNASASA [HC397],0.376 (inactive),-1.07 (inactive),0.0876 (inactive)
CADKEVVTSTAGNASASA [HC2294],-0.414 (inactive),-0.137 (inactive),-0.18 (inactive)
CAPLRRSKRRAGNASASA [FS-1148],9.4 (active),9.64 (active),8.71 (active)
CAAERRSVIRAGNASASA [FS-1666],-0.389 (inactive),-2.19 (inactive),-0.341 (inactive)
CAALKRPVEQAGNASASA [FS-2858],-1.15 (inactive),-0.538 (inactive),-0.285 (inactive)
CAIRQVGDFHAGNASASA [HC1207],-0.371 (inactive),-0.615 (inactive),-1.78 (inactive)
CAGENCGYRRAGNASASA [HC1506],-0.528 (inactive),-0.187 (inactive),-0.341 (inactive)
CAIRSRVLREAGNASASA [FS-804],12.6 (active),10.5 (active),8.33 (active)
CAALKRSKRRAGNASASA [FS-1445],11.5 (active),10.6 (active),8.09 (active)
CAIRSALKRPAGNASASA [FS-444],0.37 (inactive),-0.823 (inactive),-0.407 (inactive)
CAAEVRSKRRAGNASASA [FS-3],4.87 (active),4.38 (active),5.1 (active)
CAEVVPSTWVAGNASASA [HC140],-0.678 (inactive),-0.107 (inactive),0.5 (inactive)
CAESAGVQEDAGNASASA [HC1533],-0.496 (inactive),-1.46 (inactive),-0.975 (inactive)
CAQLFTFSPRAGNASASA [HC305],-0.105 (inactive),-0.574 (inactive),0.219 (inactive)

# — the supplement of paper PMC3545927
